Assay [1] can be described thus: small molecules captured by biotinylated probe aFSTL3 – biochemical, small-molecule microarray, fluorescence 635/667, stem cell growth factor project, primary screen (AID 1064).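 Also: measures binding of the biotinylated anti-FSTL3 antibody to printed compounds.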 The note with it: higher = more signal.
A short description of assay [2]: binders from COS7 lysate, DM2A8 probe, primary screen, torsin A project, cell lysate, small-molecule microarray, fluorescence 635/667 (AID 1065). The note with it: higher = more signal, COS7 lysate expressing mutant human TOR1A.
A short description of assay [3]: small molecules captured by biotinylated probe aFGF2 – biochemical, small-molecule microarray, fluorescence 635/667, stem cell growth factor project, primary screen (AID 1067).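 Also: measures binding of biotinylated aFGF2 protein to printed compounds on slides; z-score merges feature fluorescence and signal-to-noise across triplicate slides.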 The following applies: higher = more signal.
Assay [4] in a line: small molecules captured by biotinylated probe aFGF10 – biochemical, small-molecule microarray, fluorescence 635/667, stem cell growth factor project, primary screen (AID 1071).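 Also: score merges 667 nm spot intensity and signal to noise from triplicate slides.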 The note with it: higher = more signal.
The target in assay [5] is Neurogenic locus notch homolog protein 2 (Homo sapiens) (UniProt Q04721). Description: small molecules binding Notch2 protein – biochemical, small-molecule microarray, 635 nm fluorescence, stem cell growth factors, primary screen (AID 1073). The note with it: higher = more signal.
Sequence of Neurogenic locus notch homolog protein 2 (Homo sapiens) (Q04721 whole entry, looked up, canonical isoform): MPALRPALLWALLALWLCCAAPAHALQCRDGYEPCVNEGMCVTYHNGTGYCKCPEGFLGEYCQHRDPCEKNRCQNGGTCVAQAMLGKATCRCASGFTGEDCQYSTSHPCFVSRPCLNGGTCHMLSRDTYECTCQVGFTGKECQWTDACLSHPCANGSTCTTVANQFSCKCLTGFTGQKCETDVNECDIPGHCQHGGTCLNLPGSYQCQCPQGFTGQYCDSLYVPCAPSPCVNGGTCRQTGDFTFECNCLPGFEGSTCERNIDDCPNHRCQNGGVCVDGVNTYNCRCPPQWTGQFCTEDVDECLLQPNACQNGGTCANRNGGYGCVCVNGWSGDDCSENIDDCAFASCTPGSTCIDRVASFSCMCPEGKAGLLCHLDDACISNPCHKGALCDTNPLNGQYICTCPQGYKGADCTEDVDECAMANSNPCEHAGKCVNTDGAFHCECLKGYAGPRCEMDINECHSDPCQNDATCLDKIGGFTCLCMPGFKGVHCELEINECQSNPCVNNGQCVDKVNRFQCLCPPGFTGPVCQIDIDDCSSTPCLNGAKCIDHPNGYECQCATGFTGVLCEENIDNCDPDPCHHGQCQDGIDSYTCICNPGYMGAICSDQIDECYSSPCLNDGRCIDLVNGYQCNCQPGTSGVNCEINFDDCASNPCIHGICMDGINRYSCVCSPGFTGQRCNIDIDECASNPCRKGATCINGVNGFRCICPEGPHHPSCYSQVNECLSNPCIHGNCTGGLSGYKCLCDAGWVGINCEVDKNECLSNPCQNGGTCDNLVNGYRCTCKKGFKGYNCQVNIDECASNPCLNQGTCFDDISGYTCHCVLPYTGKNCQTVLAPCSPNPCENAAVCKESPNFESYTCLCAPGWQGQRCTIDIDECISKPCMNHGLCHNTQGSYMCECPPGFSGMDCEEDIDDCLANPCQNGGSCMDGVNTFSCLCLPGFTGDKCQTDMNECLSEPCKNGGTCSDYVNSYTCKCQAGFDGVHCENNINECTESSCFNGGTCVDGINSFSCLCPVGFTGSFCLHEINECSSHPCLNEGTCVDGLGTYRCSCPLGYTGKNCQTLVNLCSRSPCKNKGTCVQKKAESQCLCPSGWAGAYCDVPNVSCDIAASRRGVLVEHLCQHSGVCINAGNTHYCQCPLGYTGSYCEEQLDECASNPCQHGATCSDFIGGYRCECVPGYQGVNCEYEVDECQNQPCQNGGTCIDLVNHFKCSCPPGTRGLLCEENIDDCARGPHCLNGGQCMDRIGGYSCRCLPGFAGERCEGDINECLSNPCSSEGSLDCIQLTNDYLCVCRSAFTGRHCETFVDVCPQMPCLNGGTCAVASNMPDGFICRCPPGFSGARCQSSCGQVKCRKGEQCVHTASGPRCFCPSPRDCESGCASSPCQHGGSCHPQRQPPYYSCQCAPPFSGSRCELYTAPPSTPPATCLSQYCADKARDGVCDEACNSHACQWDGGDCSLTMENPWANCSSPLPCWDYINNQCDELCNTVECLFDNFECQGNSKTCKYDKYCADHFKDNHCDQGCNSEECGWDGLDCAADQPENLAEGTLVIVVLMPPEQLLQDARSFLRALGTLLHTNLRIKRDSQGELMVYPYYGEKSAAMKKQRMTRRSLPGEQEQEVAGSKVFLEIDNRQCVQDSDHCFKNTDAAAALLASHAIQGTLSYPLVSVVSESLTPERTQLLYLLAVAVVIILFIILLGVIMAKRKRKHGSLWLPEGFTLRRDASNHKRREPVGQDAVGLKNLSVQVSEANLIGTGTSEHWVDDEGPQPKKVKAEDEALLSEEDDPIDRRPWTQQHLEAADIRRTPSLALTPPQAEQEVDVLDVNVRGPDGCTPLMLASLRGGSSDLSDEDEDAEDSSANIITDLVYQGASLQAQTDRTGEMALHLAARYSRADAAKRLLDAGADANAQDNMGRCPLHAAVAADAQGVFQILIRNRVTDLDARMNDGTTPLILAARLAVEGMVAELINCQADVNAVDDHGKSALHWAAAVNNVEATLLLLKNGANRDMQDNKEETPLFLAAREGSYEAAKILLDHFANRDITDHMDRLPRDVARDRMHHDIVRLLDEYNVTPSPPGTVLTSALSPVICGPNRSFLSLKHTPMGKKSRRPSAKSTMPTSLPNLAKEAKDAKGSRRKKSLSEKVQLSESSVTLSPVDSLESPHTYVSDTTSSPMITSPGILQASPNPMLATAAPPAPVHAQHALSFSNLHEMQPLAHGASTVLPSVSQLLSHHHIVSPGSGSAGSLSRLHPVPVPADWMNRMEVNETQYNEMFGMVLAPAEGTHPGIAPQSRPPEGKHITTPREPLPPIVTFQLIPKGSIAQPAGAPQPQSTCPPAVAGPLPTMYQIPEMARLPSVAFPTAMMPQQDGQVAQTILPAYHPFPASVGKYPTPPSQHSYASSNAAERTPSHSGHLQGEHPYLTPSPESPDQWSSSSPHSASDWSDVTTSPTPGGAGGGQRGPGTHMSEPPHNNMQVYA
For assay [6], the target named is Pro-neuregulin-1, membrane-bound isoform (Homo sapiens) (UniProt Q02297). Description: small molecules binding neuregulin-1 protein – biochemical, small-molecule microarray, fluorescence 635/667, psychiatric disease protein project, primary screen (AID 1075).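 Also: score combines 667 nm spot fluorescence with signal to noise.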 The note with it: NRG1 binding, 635 nm fluorescence, higher = more signal.
Sequence of Pro-neuregulin-1, membrane-bound isoform (Homo sapiens) (Q02297 whole entry, looked up, the tested form may be a part, canonical isoform): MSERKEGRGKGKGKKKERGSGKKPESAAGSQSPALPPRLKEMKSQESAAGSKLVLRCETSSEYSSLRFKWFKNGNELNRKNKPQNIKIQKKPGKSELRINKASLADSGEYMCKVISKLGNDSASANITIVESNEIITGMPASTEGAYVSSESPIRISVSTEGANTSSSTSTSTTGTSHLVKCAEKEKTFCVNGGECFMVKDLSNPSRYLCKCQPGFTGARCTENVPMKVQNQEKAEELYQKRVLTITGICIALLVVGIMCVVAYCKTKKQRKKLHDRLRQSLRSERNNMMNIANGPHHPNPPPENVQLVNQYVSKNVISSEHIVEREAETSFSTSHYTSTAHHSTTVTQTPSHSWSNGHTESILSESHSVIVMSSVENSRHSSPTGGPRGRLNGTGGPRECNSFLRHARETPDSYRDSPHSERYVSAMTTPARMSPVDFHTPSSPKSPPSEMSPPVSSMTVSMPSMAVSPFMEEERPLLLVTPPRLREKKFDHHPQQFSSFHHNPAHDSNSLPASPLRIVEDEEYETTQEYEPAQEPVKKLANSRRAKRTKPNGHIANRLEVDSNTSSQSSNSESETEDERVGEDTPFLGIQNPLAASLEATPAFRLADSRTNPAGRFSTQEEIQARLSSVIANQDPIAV
Assay [7] deals with Neuregulin-1 EGF-like domain. Description: small molecules binding NRG1 EGF domain – biochemical, small-molecule microarray, 635 nm fluorescence, primary screen (AID 1081).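 Also: binding of the protein to compounds printed on small-molecule microarray slides.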 The note with it: higher = more signal.
Assay [8] can be described thus: FRG1 expression reporter modulators in myotubes – cell-based, C2C12 myotubes, firefly/Renilla luciferase, luminescence, FRG1 inhibition for FSHD, primary screen (AID 1084). The following applies: FRG1 promoter luciferase, higher = more signal, called active from +8 up or from −8 down.
A short description of assay [9]: small molecules captured by biotinylated probe aFST – biochemical, small-molecule microarray, fluorescence 635/667, stem cell growth factor project, primary screen (AID 1086).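 Also: score merges 667 nm fluorescence with signal-to-noise of each printed compound spot.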 The following applies: higher = more signal.
Assay [10] can be described thus: binders of probe aHhip on microarray, primary screen, stem cell growth factor project, biochemical, small-molecule microarray, fluorescence 635/667 (AID 1087).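 Also: score merges spot fluorescence at 667nm with spot signal to noise ratio.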 The note with it: higher = more signal.
For assay [11], the system named is PRMT1 (protein arginine N-methyltransferase 1). The assay is described as follows: small molecules binding arginine methyltransferase PRMT1 – biochemical, small-molecule microarray, 635 nm fluorescence, primary screen (AID 1088).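 Also: binding of Prmt1 protein to compounds spotted on small-molecule microarray slides.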 The following applies: higher = more signal.
The nature of assay [12]: growth effects on S. cerevisiae YJM789 – YJM789 clinical isolate, OD600, 24 h, basal, primary screen (AID 1089).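 Also: growth of clinical yeast isolate S. cerevisiae YJM 789 seeded 1000 cells per well; test concentration not given here.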 The note with it: higher = more signal, called active from +8 up or from −8 down.
Assay [13] can be described thus: S. pombe growth modifiers, basal conditions – strain 972, OD600, 24 h, no modulator, primary screen (AID 1090).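 Also: basal condition with compound alone and no growth modifier present; test concentration not given here.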 The following applies: S. pombe 972 growth, higher = more signal, called active from +8 up or from −8 down.
The nature of assay [14]: budding yeast growth modifiers under rapamycin – strain BY4716, OD600, 96 h, primary screen (AID 1091). Also: test concentration not given here. The note with it: S. cerevisiae BY4716 + rapamycin, higher = more signal, called active from +8 up or from −8 down.
For assay [15], the target named is Torsin-1A-interacting protein 2 (Homo sapiens) (UniProt Q8NFQ8). Description: small molecules binding lysate-expressed LULL1 – cell lysate, human LULL1 lysate, 635/667 nm fluorescence, primary screen (AID 1092).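 Also: probe is lysate of COS7 cells overexpressing human LULL1; score merges per-feature 667 nm fluorescence with signal-to-noise.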 The note with it: small-molecule microarray, hLULL1 lysate binding, 635 nm fluorescence; higher = more signal.
Sequence of Torsin-1A-interacting protein 2 (Homo sapiens) (Q8NFQ8 whole entry, looked up): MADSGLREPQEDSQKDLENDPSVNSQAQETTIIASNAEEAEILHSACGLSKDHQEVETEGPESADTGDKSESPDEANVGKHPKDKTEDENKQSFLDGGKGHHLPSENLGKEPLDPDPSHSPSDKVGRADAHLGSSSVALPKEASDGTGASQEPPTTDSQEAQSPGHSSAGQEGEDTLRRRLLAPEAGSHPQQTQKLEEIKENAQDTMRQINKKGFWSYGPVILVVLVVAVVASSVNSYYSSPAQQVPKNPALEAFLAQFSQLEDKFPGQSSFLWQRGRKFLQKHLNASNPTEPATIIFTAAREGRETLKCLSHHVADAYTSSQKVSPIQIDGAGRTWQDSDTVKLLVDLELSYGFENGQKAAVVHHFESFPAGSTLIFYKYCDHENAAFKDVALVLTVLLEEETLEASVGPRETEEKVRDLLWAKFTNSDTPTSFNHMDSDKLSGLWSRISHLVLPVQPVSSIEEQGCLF
Assay [16] can be described thus: optical density change of DRC41 E. coli – strain DRC41, OD650, 24 h, E. coli filamentation project, primary screen (AID 1093).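 Also: MC1000 strain lacking acrAB efflux and sulA so SOS filamentation is blocked; test concentration not given here.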 The note with it: E. coli DRC41 growth, higher = more signal, called active from +8 up or from −8 down.
Assay [17] is described as follows: probe aLefty2 binding to arrayed compounds – biochemical, biotinylated probe, 635/667 nm fluorescence, primary screen (AID 1094).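 Also: score merges spot fluorescence near 667 nm with spot signal-to-noise ratio.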 The note with it: small-molecule microarray, higher = more signal.
In assay [18] the test system is Noggin (protein binding on small-molecule microarray). Description: small molecules binding Noggin protein – biochemical, 635/667 nm fluorescence, primary screen (AID 1095).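 Also: score merges 667 nm feature fluorescence with signal to noise over triplicate slides.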 The following applies: 635 nm fluorescence, higher = more signal.
The target of assay [19] is Neurogenic locus notch homolog protein 3 (Homo sapiens) (UniProt Q9UM47). The assay is described as follows: small molecules binding NOTCH3 protein – biochemical, 635/667 nm fluorescence, primary screen (AID 1096). The following applies: small-molecule microarray, 635 nm fluorescence, higher = more signal.
Assay [20] is described as follows: probe aEGFR binding to arrayed compounds – biochemical, biotinylated probe, 635/667 nm fluorescence, primary screen (AID 1097).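 Also: probe is a biotinylated anti-EGFR antibody binding compounds printed on slides; score combines fluorescence near 667 nm and signal to noise of each spot.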 The note with it: small-molecule microarray, higher = more signal.

SMILES strings stand for the structures. “And” between values parts separate entries of the source, which are not always exact repeats. Equal entries are not always repeated. The source made the active and inactive calls.

As to `CON(C)C(=O)c1nnc2c3ccccc3n(S(=O)(=O)c3ccc(C)cc3)c2n1`, the composite z-score in assay [1] was -0.492 and -0.386; in assay [2], 0.216 and 0.226; in [3], -0.208 and 0.0937; in assay [4] it was 0.455 and 0.814; in [5], 0.81 and 0.675; in [6] it was 1.08 and 0.789. Further, the composite z-score is 0.804 and 1.19 in [7]; -0.458 and 0.184 in assay [9]; 0.12 and 0.28 in [10]; -0.0043 and 1.58 in assay [11]; 1.2 and 1.93 in [15]; -0.0944 and -0.229 in [17]. For the same compound, the composite z-score in [18] is 0.423 and 0.772; in assay [19], 0.233 and 1.04; in assay [20] it was -0.0238 and -0.171. In addition, the z-score in assay [8] is 161 (active) and 193 (active); in [12], -0.461 (inactive) and 0.111 (inactive); in assay [13] it was -0.823 (inactive) and -1.05 (inactive); in [14], 0.171 (inactive) and -0.671 (inactive); in [16], 0.155 (inactive) and 0.517 (inactive).

In the case of `C=C(C)C(=O)OC[C@@H]1CN2[C@@H](CC[C@@H](C)[C@@H]2c2ccc(Br)cc2)C(=O)O1`, the composite z-score was -0.577 in [1]; -0.275 in [2]; -0.083 in assay [3]; 0.733 in [4]; 0.636 in [5]; 0.776 in assay [6]. In addition, the composite z-score is 1.1 in [7]; 0.129 in assay [9]; -0.0645 in assay [10]; 0.819 in assay [11]; 1.32 in assay [15]; -0.247 in assay [17]. For the same compound, the composite z-score in assay [18] turned out to be 0.314; in [19], 0.259; in assay [20], 0.0251. The z-score in assay [8] was -0.889 (inactive); in [12], -0.792 (inactive); in assay [13], -2.7 (inactive); in [14], -1.52 (inactive); in assay [16], 0.53 (inactive).

On to `C=CCN(C(=O)C1N(c2ccc(CCO)cc2)C(=O)C2C(C(=O)O)C3C=CC21O3)c1ccc(OC)cc1` (stereo not given), for which the composite z-score in assay [1] is 0.0619 and 0.336; in assay [2], -0.767 and -0.885; in [3], -0.226 and -0.276; in assay [4] it was -0.19 and -1.02; in [5] it was -0.903 and -1.23; in assay [6], -0.0224 and -1.32. Moreover, the composite z-score in assay [7] was 0.939 and -0.115; in [9] it was -0.477 and -1.4; in [10], -0.132 and -0.236; in [11], -0.133 and -0.497; in assay [15] it was 0.0657 and -1.42; in [17] it was -0.0641 and 0.0524. Moreover, the composite z-score in assay [18] was -1.24 and -0.818; in assay [19] it was 0.0568 and -1.8; in assay [20], -0.302 and -0.367. In addition, the z-score in assay [8] was 4.82 (inactive) and -0.639 (inactive); in assay [12], 0.156 (inactive) and -0.236 (inactive); in [13], 0.332 (inactive) and -0.577 (inactive); in assay [14] it was 0.131 (inactive) and -1.62 (inactive); in [16], 0.683 (inactive) and 2.67 (inactive).

Take `C=CCN(C(=O)C(c1cccs1)N(C(=O)/C=C\C(=O)O)c1c(Cl)cccc1CO)c1ccc(OC)cc1` (stereo not given): the composite z-score in [1] was 1.98 and 1.01; in [2], -0.781 and -0.551; in [3], -0.228 and -0.0608; in [4] it was -1.56 and -0.737; in [5] it was -1.87 and -1.28; in assay [6], 1.04 and -0.796. For the same compound, the composite z-score in [7] was 0.782 and 0.0793; in assay [9], -1 and -0.362; in [10] it was -0.164 and -0.229; in [11], -0.517 and -1.02; in assay [15], 3.16 and 0.422; in assay [17], 0.018 and 0.522. The composite z-score in assay [18] was -3.84 and -2.48; in [19], -1.02 and -1.39; in assay [20], -0.238 and -0.121. Further, the z-score was 0.284 (inactive) and 0.649 (inactive) in [8]; -0.521 (inactive) and 0.247 (inactive) in assay [12]; -1.88 (inactive) and -0.83 (inactive) in assay [13]; -1.51 (inactive) and -0.982 (inactive) in assay [14]; 1.67 (inactive) and -0.311 (inactive) in assay [16].

The record behind these values is PubChem BioAssay.
